From PubChem BioAssay
This is a sample that favours compounds with a hit; in the whole collection about 8.1% have one here.
Gal4-VP16 FLuc = VP16 counterscreen qHTS for inhibitors of ROR gamma transcriptional activity; Drosophila S2 Gal4-VP16 UAS-luciferase, luminescence, 20 h; Potency, µM (highest dose often 53.6 µM), for the others: at the top dose activity, negative = inhibition, actives largely listed as inhibitors; actives 3.5% (n = 310,000);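 further: Gal4-VP16 expression switched on by copper sulfate through the metallothionein promoter; on the % scale 0 is the no-effect control and ±100 the full control effect; nearly all actives have a fitted effect of over 50% in size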
Epigenetic reg = Quantitative High-Throughput Screen for Regulators of Epigenetic Control | murine LDR cells, GFP reporter derepression, 30 h | Potency, µM (highest dose often 53.9 µM), without a hit: at the top dose GFP activation, usual class: activators | actives 0.2% (n = 280,000) | AID 1865, 2009; further: % of control where 0% means no effect; nearly all actives have a fitted effect of over 60% in size
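GFP-positive cell count by laser-scanning cytometry (objects 20–120 um) after 30 h, 37 C compound exposure of murine LDR cells; reporter is CMV-GFP integrated at a silenced locus, inducible by HDAC or DNMT inhibitors.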
ClpP mod = qHTS Assay for Activators of ClpP. purified B. subtilis ClpP, FRET peptide cleavage, 20 min. Potency, µM (titrated, usually from 57.5 µM), without a hit: at the highest dose activity change, negative = active. actives 1.9% (n = 340,000); active means well fitted falling curve with a large enough effect; inconclusive means small, poorly fitted or top-dose-only effect; inactive means no such curve, though single readings can be large or run the other way; further: the source files actives as falling curves though it sought activators and does not explain the sign; nearly all actives have a fitted effect of over 65% in size
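FRET quenching reversal measured ClpP activation: 10 microg/mL B. subtilis ClpP at pH 8 with the FRET-FV decapeptide, read at 430 nm after 320 nm excitation. The 20-min minus 0-min signal was scaled between DMSO/no-enzyme wells and ADEP (5.8 microM final).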
RORgamma inh = qHTS for inhibitors of ROR gamma transcriptional activity. Drosophila S2 Gal4-RORgamma UAS-luciferase reporter, 20 h. AID 2551, 2010. actives 5.4% (n = 310,000). Nuclear receptor ROR-gamma (Mus musculus), P51450. Potency, µM (top dose mostly 53.6 µM), inactives show at the highest dose activity change, negative = inhibition, most hits filed as inhibitors; further: on the % scale 0 is the no-effect control and ±100 the full control effect; nearly all actives have a fitted effect of over 60% in size
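Schneider cells (Drosophila), stable Gal4 DBD–ROR gamma + UAS-luc; 1 hr cmpd preincubation; Cu2+ induction 700 uM final; 20 hr ambient; luminescence.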
PINK1 modulator = A Quantitative High throughput Screen to Identify Chemical Modulators of PINK1 Expression | PINK1 immunofluorescence, high-content cytometry, 24 h | actives 0.2% (n = 410,000) | Potency, µM (titrated, usually from 76.6 µM), for inactives: at the highest dose activation (PINK1 increase), hits mostly activators; active means well fitted activation curve with a large enough effect; inconclusive means small, poorly fitted or top-dose-only effect; cell line not stated here; further: % of control where 0% means no effect; nearly all actives have a fitted effect of over 65% in size
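Decision-based qHTS: stable cells, 24 h exposure to five compound concentrations, CCCP as control. Fixed cells stained for PINK1 plus nuclear, mitochondrial and cell markers, cytometer read.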
Sfp inh = qHTS Assay for Inhibitors of Bacillus subtilis Sfp phosphopantetheinyl transferase (PPTase); 4'-phosphopantetheinyl transferase ffp (Bacillus subtilis), Q9F4F7; Biochemical Sfp PPTase activity, qHTS; Potency, µM, without a hit: largest response in the series, negative = inhibition, hits mostly inhibitors; actives 3.5% (n = 310,000);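 further: the enzyme is Sfp with the accession as filed and its product quenches rhodamine fluorescence; 0% = enzyme reaction without inhibitor and -100% = no enzyme wells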
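Compounds were incubated with enzyme (final 15 nM) for 15 min at room temperature before substrate addition started the reaction. Fluorescence at 525 nm excitation, 598 nm emission was recorded immediately and after 30 minutes.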
Numbers without * were called inactive; u = inconclusive; x = not tested or not shown; ! = not confirmed by another sample; [ ] = remark or other dose. Unless noted, the call rests on the fitted dose curve; in most records, active means well fitted curve in the direction sought with a large enough effect; inconclusive means small, poorly fitted or top-dose-only effect, or another doubt; inactive means no such curve, though single readings can be large; an effect the other way counts as inactive or inconclusive. Potency means the concentration at half of the fitted maximal effect.

SMILES	Gal4-VP16 FLuc	Epigenetic reg	ClpP mod	RORgamma inh	PINK1 modulator	Sfp inh
CC1=C(C(=O)Nc2cccnc2)C(c2ccc(F)cc2)n2nc(SCc3ccccc3)nc2N1 (stereo not drawn)	x	-1%	-2%	x	2%	x
COc1ccccc1/C=C1\SC(=S)N(Nc2nc(C)cc(C)n2)C1=O	-15%	-1%	2%	11µM*	u	-29%
CCC(SC1=NCCS1)C(=O)Nc1nnc(-c2ccccc2OC)s1 (stereo not drawn)	16µM*	-1%	-20%	6.3µM*	2%	8%
CCOc1ccc(OCC)c(NC(=O)c2cnc(SC)nc2-c2ccccc2)c1	x	-1%	-8%	x	1%	x
CC1(C)CCC2=C(O1)c1ccccc1C(=O)C2=O	5.6µM*	-1%	8%	2.5µM*	0%	63µM*!
COc1ccc(Nc2nc3ccccc3nc2NS(=O)(=O)c2ccc(Cl)cc2)cc1OC	x	0%	-6%	x	-4%	x
COc1ccc(Br)cc1C1CC(=O)N2CN(Cc3ccccc3)CSC2=C1C#N (stereo not drawn)	-2%	1%	-4%	u	4%	2.2µM*
Clc1ccc(CSc2nc3ccncc3[nH]2)cc1	u	0%	1%	u	1%	7%
O=S(=O)(Nc1ccc2nc(-c3ccc(Br)o3)[nH]c2c1)c1ccccc1	1%	-1%	x	u	x	50µM*
CC(C)(C)c1ccc(NC(=S)NCc2cccnc2)cc1	u	-1%	1%	u	3%	-18%
C=CCNc1nc(Nc2ccc([N+](=O)[O-])cc2)nc(N2CCCC2)n1	-4%	5%	x	0.89µM*	0%	1%
COC(=O)N1C2(C=CC1(C)C(=O)NCc1ccc(N(C)C)cc1)CCCCC2 (stereo not drawn)	-3%	1%	x	-4%	x	5%
CCC(C)NC(=O)CCSc1nc(-c2ccc3c(c2)OCO3)cc(C(F)(F)F)n1 (stereo not drawn)	x	4%	-23%	x	1%	x
CCS(=O)(=O)c1ncc(Cl)c(C(=O)N2CCN(c3ccc(OC)cc3)CC2)n1	x	u	1%	x	14%	x
CC(O)CCC(=O)NNC(=S)Nc1ccccc1 (stereo not drawn)	0%	5%	0%	-30%	-1%	0%
CCc1nc(-c2cc(S(=O)(=O)N3CCN(c4ccccc4)CC3)ccc2OC)no1	x	-4%	-10%	x	0%	x
O=C(N/N=C/c1ccccn1)c1cc(-c2ccccc2Cl)n[nH]1	-3%[10 µM]	-1%	0%	16µM*	1%	7%
CC(=O)CCc1oc2ccccc2c1-c1ccccc1	2%	3%	-1%	33%	0%	3%
CC(C)CCNC(=O)c1cnn2c(C(F)(F)F)cc(-c3ccco3)nc12	-1%	-1%	-12%	-10%	1%[38.3 µM]	50µM*
Cn1nnnc1N=N/C(=N/Nc1ccccc1)c1ccccc1	2.2µM*	u	x	0.35µM*	1%	2%
CCOC(=O)c1cc2c(=O)n3ccccc3nc2n(Cc2ccco2)c1=NC(=O)c1ccc(C(C)(C)C)cc1	x	13%	4%	x	2%	x
O=C1CN(C(=O)CSc2nc3cc(Cl)ccc3c(=O)n2Cc2ccccc2)c2ccccc2N1	13µM*	1%	x	u	7%	8%
CCOC(=O)c1ccc2c(c1)[nH]c(=S)n2CC	u	1%	-6%	8.9µM*	-1%	10%
S=C(Nc1cc(Cl)ccc1Oc1ccccc1)N1CCN(c2ccccn2)CC1	u	x	x	11µM*	6%	15%
CCC(=O)Nc1cc(ON=C(C)C)cc([N+](=O)[O-])c1	0%	-1%	-9%	2%	3%	10%
SMILES	Gal4-VP16 FLuc	Epigenetic reg	ClpP mod	RORgamma inh	PINK1 modulator	Sfp inh
CN(C)/N=C/C=C1\CC/C(=C\c2ccc(F)c(F)c2)C1=O	x	x	-2%	x	0%	x
Cc1ccccc1Cn1c(C(C)O)nc2ccccc21 (stereo not drawn)	-2%	-1%	0%	-11%	-1%	21%
O=C(NC(=S)Nc1ccc(N2CCOCC2)c(Cl)c1)c1cccs1	14µM*	-3%	x	u	1%	1%
Cn1cc(/C=N/NC(=O)c2ccccc2O)c2ccccc21	0.89µM*	x	-13%	0.56µM*	-1%	9%
COc1ccc(C(NC(=O)/C=C/c2ccco2)c2ccc(OC)c(OC)c2)cc1OC	u	0%	-9%	-6%	-3%	20µM*
COc1cccc(Nc2nc3ccc(C(=O)c4ccccc4)cc3n3c(C)nnc23)c1	x	0%	2%	x	-2%	x
N#Cc1cccc(S(=O)(=O)N2CCN(c3nc(-c4cccs4)nc4ccccc34)CC2)c1	x	x	5%	x	0%	x
CCc1ccc(-n2nc(C)c3c(C(=O)Nc4cccc(C(F)(F)F)c4)cc(C)nc32)cc1	x	-1%	22µM*	x	4%	x
CC1=C(C(=O)OC(C)C)C(c2cccnc2)C2=C(CCCC2=O)N1 (stereo not drawn)	u	2%	28µM*	0%	x	9%
CCc1ccccc1Nc1nc2ccccc2n1C	u	-3%	x	10µM*	2%	25%
CN(C)c1ccc(CNC(=O)c2cc3ccccn3n2)cc1	x	-3%	-3%	x	-1%	x
COc1cccc(C(=O)O/N=C(\N)c2ccc(C)cc2)c1	-21%	x	-6%	-41%	1%	1%
FB(F)F	16%	x	x	3%	x	x
Cc1cc(Nc2ccc(F)cc2F)nc(-n2nc(C)cc2C)n1	x	1%	-3%	x	3%	x
O=C(CSc1nc2cc(Cl)ccc2s1)NC(=O)NCc1ccco1	-17%	-1%	-3%	u	x	89µM*
COc1cc(NC(=O)c2ccc(-c3nc(CSc4ccccc4)c(C)o3)cc2)cc(OC)c1	x	-5%	14µM*	x	3%	x
COc1ccc(CNC(=O)c2ccc(-c3nc(CSc4ccccc4)c(C)o3)cc2)cc1OC	x	-1%	-14%	x	6%	x
Cc1cc(C)nc(NC(=S)Nc2ccc(F)cc2F)c1	-30%	1%	x	0.71µM*	0%	5%
